# Experimental data published in PubChem BioAssay (NCI).
# This is part of a sample that, as a whole, favours compounds with a hit. Of some 83,000 tested, about 20% had one in any assay.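 How to read the values: 0–100, growth inhibition (40 = 60% inhibited); 0, no net growth; -100 to 0, cell death (-40 = 40% of starting cells died; -100 = all dead).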 Unmarked numbers belong to inactive results. Active and inactive are the calls of the source. How the source made its calls: active means growth percent below 10; inactive means the rest.
# How the values were obtained:
# Experiment in all cases: NCI-60 one-dose screen, 48 h (100 = growth as untreated, 0 = no growth, -100 = all killed)
# Details in all cases: 10 µM unless noted
# NCI-H226 lung = test system: NCI-H226 lung
# NCI-H322M lung = test system: NCI-H322M lung
# HOP-62 NSCLC = test system: HOP-62 NSCLC
# NCI-H460 lung = test system: NCI-H460 lung
# HOP-92 NSCLC = test system: HOP-92 NSCLC
# NCI-H522 lung = test system: NCI-H522 lung
# A549/ATCC NSCLC = test system: A549/ATCC NSCLC
# 786-0 renal = test system: 786-0 renal
# COLO 205 colon = test system: COLO 205 colon
# DU-145 prostate = test system: DU-145 prostate
# K-562 leukemia = test system: K-562 leukemia
# MALME-3M melanoma = test system: MALME-3M melanoma
# MDA-MB-231 breast = test system: MDA-MB-231 breast
# RXF 393 renal = test system: RXF 393 renal
# SF-268 CNS = test system: SF-268 CNS
# SF-295 CNS = test system: SF-295 CNS
# SF-539 CNS = test system: SF-539 CNS
# UACC-257 melanoma = test system: UACC-257 melanoma
# M14 melanoma = test system: M14 melanoma
# HCT-15 colon = test system: HCT-15 colon
SMILES,growth (NCI-H226 lung),growth (NCI-H322M lung),growth (HOP-62 NSCLC),growth (NCI-H460 lung),growth (HOP-92 NSCLC),growth (NCI-H522 lung),growth (A549/ATCC NSCLC),growth (786-0 renal),growth (COLO 205 colon),growth (DU-145 prostate),growth (K-562 leukemia),growth (MALME-3M melanoma),growth (MDA-MB-231 breast),growth (RXF 393 renal),growth (SF-268 CNS),growth (SF-295 CNS),growth (SF-539 CNS),growth (UACC-257 melanoma),growth (M14 melanoma),growth (HCT-15 colon)
Nc1cc(-c2c[nH]c3ccc(F)cc23)nc2cc(-c3c[nH]c4ccc(F)cc34)nn12,97.4%,94.1%,101%,32.2%,83.5%,90.3%,79.5%,66.3%,118%,72.7%,0.113% (active),94.9%,70.6%,128%,91.8%,85.4%,87.4%,116%,79.3%,31%
COC(=O)C(Cc1ccccc1)NS(=O)(=O)/N=C1\NC(=O)NC1=C(Cl)Cl (stereo not given),107%,91.4%,101%,97.6%,49.9%,96.2%,105%,77%,133%,105%,91.8%,94.8%,101%,119%,82.9%,99.5%,54%,91%,92.9%,99.5%
CC(C)(C)Nc1nc2c(OCCc3ccccc3)cccn2c1-c1ccc(O)cc1,63%,89.9%,80.3%,45.8%,28.3%,57.5%,48.6%,73.3%,85.6%,97.3%,17.4%,62.5%,79.6%,21.2%,91.3%,36%,72.9%,97.9%,63.1%,2.12% (active)
CCCC(=O)NC(c1ccc(N(CC)CC)cc1)c1cc(C)c2cccnc2c1O (stereo not given),1.21% (active),27.8%,17.4%,1.53% (active),46.4%,15.9%,28.7%,0.0799% (active),23.1%,25.6%,14.6%,16%,43.9%,43.1%,27.6%,17.6%,11.3%,24.9%,-33% (active),29.5%
COc1ccc(/C=C/C(=O)c2ccc(NC(=O)CSc3nnc(-c4ccc5nc(-c6ccc(Cl)cc6)[nH]c5c4)o3)cc2)cc1,87.6%,103%,103%,102%,102%,79.1%,105%,99.6%,118%,108%,87.3%,93.5%,98.4%,107%,114%,100%,94.3%,110%,106%,94.9%
C#Cc1nc(C2=C(C)C(OC(C)=O)/C(=N/OC(C)=O)C2)cs1 (stereo not given),96.1%,116%,-46.9% (active),36.1%,-79.9% (active),-86.2% (active),69.7%,-87.9% (active),51.3%,67%,15.4%,-46.5% (active),-69.9% (active),-19.5% (active),-42.6% (active),-89.8% (active),-90.9% (active),85.5%,69.2%,-11.2% (active)
COc1cc(OC)c(C2SCC(=O)N2Nc2ncnc3ccccc23)cc1OC (stereo not given),107%,96.4%,100%,111%,147%,98.9%,104%,104%,113%,106%,105%,96.2%,98.8%,124%,107%,102%,95.3%,108%,107%,103%
OC1CCN(CCCOc2c3ccccc3nc3c2oc2ccccc23)CC1,-31.2% (active),-17% (active),5.52% (active),0.894% (active),-11.8% (active),-48.6% (active),-12.2% (active),7.21% (active),-63.8% (active),1.33% (active),6.75% (active),-32.6% (active),-31.5% (active),-43.1% (active),2.44% (active),-14.7% (active),-12.5% (active),-17.7% (active),-71.8% (active),-8.3% (active)
CO/N=C1\CCc2c(sc(NC(=O)c3cccc(C(F)(F)F)c3)c2C(N)=O)C1,-10.4% (active),19.9%,-0.189% (active),2.77% (active),-12.7% (active),26.5%,-9.56% (active),1.79% (active),72.6%,52.9%,70.1%,29.4%,37.7%,-6% (active),51.8%,30.8%,34.2%,66%,47.7%,64.6%
Cc1c(Nc2nnc(SCC(=O)Nc3sc4c(c3C#N)CCCC4)s2)c(=O)n(-c2ccccc2)n1C,104%,98.9%,107%,100%,121%,97.5%,106%,108%,118%,105%,93.5%,119%,98.4%,118%,103%,107%,102%,116%,103%,103%
N#Cc1c(-c2ccc(Cl)cc2)nc(SCc2ccccc2)nc1N1CCNCC1,89.4%,79.6%,78.9%,-45.6% (active),21.8%,92.4%,66.7%,64.3%,-8% (active),63.8%,0.363% (active),84.4%,44.2%,74.4%,74.2%,94.3%,75.6%,97.3%,82.1%,13.2%
O=C(CN1CCOCC1)NNc1ncnc2ccccc12,107%,102%,115%,108%,51.5%,-61% (active),105%,58.9%,102%,102%,0.401% (active),-74.5% (active),2.91% (active),-39.7% (active),97.4%,95.9%,82.1%,86.3%,55.2%,70.8%
Cc1nc(-c2cc3ccccc3oc2=O)ccc1C(=O)/C=C/c1ccc(N2CCOCC2)cc1,88.3%,107%,90.8%,89.7%,80%,61.4%,91.6%,75.3%,91.6%,91.1%,38%,57.5%,54.3%,89.6%,75.3%,66%,45.2%,89%,45.6%,54.5%
O=C1Nc2cc(Cl)ccc2/C1=C\c1ccc(OCc2ccc([N+](=O)[O-])cc2)cc1,81%,75.1%,79.8%,59.9%,45.8%,66.9%,78%,51%,92.9%,79.9%,83.1%,75.1%,66.2%,64.3%,86.4%,68.2%,80.7%,89.5%,83.3%,77.8%
COc1ccc(-c2csc(N/N=C/c3c(-c4ccc(S(C)(=O)=O)cc4)nc4ccccn34)n2)cc1,115%,106%,121%,109%,99.9%,104%,105%,82.7%,120%,113%,98.5%,118%,107%,114%,110%,106%,107%,112%,106%,101%
O=C(c1ccc(Cl)cc1)C1[C@H](c2ccc(Cl)cc2)[C@@H](c2ccccc2)NC12C(=O)Nc1ccc(Br)cc12 (stereo not given in full),38.1%,56.2%,58.6%,8.65% (active),-1.5% (active),66%,29.2%,24.6%,55.9%,46.8%,17%,62.7%,37.2%,6.62% (active),34.3%,35.4%,59.5%,57.7%,27.2%,24.6%
